Source: PubChem BioAssay
DUX4 txn inh: blocks DUX4-driven transcriptional activation. 293T-iDUX4 ZSCAN4-Gaussia luciferase reporter, 24 h; stronger effect = lower value. activity change, negative = inhibition, % (test concentration not listed). hit rate 0.8% among 37,000. AID 1224904;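 active = mean inhibition of at least 10% in the main channel, exceeding the control channel by a set limit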
Numbers stand for hits; n = inactive; ! = a repeat was not active. The sample as a whole holds a higher share of hits than the screen did.

SMILES	DUX4 txn inh
N#Cc1ccc(-c2ccc([C@@H]3[C@@H](CO)N4CCCCN(C(=O)Cc5ccccc5)C[C@H]34)cc2)cc1	n
C/C=C/c1ccc(C2[C@@H]3CN(C(C)=O)C[C@H]2N3)cc1 (some centres not stated)	-21!
O=C(Cc1ccncc1)N1CCCCN2[C@H](C1)[C@H](c1ccc(C#Cc3ccccc3F)cc1)[C@@H]2CO	-63
CC=Cc1ccc2n(c1=O)C[C@@H]1[C@@H](CO)[C@H](C(=O)O)[C@H]2N1S(=O)(=O)c1ccccc1F (mixture of isomers)	n
C/C=C/c1ccc(C2[C@@H]3CN(C(=O)C4CCCC4)C[C@H]2N3)cc1 (some centres not stated)	n
O=C(O)[C@@H]1[C@@H](CO)[C@@H]2Cn3c(ccc(-c4cccnc4)c3=O)[C@H]1N2S(=O)(=O)c1ccccc1F	n
C/C=C/c1ccc(C2[C@@H]3CN(Cc4ccccn4)C[C@H]2N3)cc1 (some centres not stated)	n
COC(=O)[C@H]1[C@H](CO)[C@H]2Cn3c(ccc(-c4ccccc4)c3=O)[C@@H]1N2CC1CCOCC1	n
O=C(O)[C@H]1[C@H](CO)[C@H]2Cn3c(ccc(-c4ccncc4)c3=O)[C@@H]1N2C(=O)C1CCCC1	n
O=C(Cc1ccccc1)N1CCCCN2[C@H](CO)[C@@H](c3ccc(C#CC4(O)CCCC4)cc3)[C@H]2C1	n
